Assay results published in the antibiotic and cytotoxicity screens of Wong et al. (2023).
In all, about 39,000 compounds went through this assay and about 1,500 (3.8%) were called active. The full list was thinned out, with actives kept by preference.

system: HSkMC (human skeletal muscle cells); assay: cytotoxicity call (relative viability < 0.9); settings: 10 µM

Q: C[C@@H]1CCCCO[C@H](CN(C)C)[C@H](C)CN([C@@H](C)CO)C(=O)c2cc(NC(=O)Nc3cccc4ccccc34)ccc2O1 was tested. Which cytotoxicity call did it give?
A: inactive

Q: Which cytotoxicity call does the source give for C[C@@H]1CN([C@H](C)CO)C(=O)Cc2cc(NC(=O)Nc3ccc4c(c3)OCO4)ccc2O[C@@H]1CN(C)Cc1ccc(C(=O)Nc2ccccc2N)cc1 here?
A: inactive

Q: How did the cytotoxicity call turn out when C[C@@H]1CCCCO[C@H](CN(C)Cc2ccc(C(=O)O)cc2)[C@@H](C)CN([C@H](C)CO)C(=O)c2cc(NC(=O)Nc3ccc4c(c3)OCO4)ccc2O1 was run?
A: inactive

Q: C[C@@H]1CN([C@H](C)CO)C(=O)Cc2cc(NS(=O)(=O)c3ccc(F)cc3)ccc2O[C@H]1CN(C)Cc1ccc(-c2ccccc2)cc1 was tested. Which cytotoxicity call did it give?
A: active

Q: How did the cytotoxicity call turn out when O=C(C[C@H]1CC[C@@H](NC(=O)c2cccnc2)[C@@H](CO)O1)NCCN1CCCCC1 was run?
A: inactive

Q: For C[C@@H]1CN([C@H](C)CO)C(=O)c2cc(NS(=O)(=O)c3ccc(Cl)cc3)ccc2O[C@@H]1CN(C)Cc1ccc(C(F)(F)F)cc1, which cytotoxicity call is on record?
A: active

Q: With C[C@H](CO)N1C[C@H](C)[C@@H](CN(C)S(=O)(=O)c2cn(C)cn2)OCc2cn(nn2)CCCC1=O as the molecule, how does the cytotoxicity call read?
A: inactive

Q: Which cytotoxicity call does the source give for C[C@@H]1CN([C@H](C)CO)C(=O)c2c(c3ccccc3n2C)-c2ccccc2CO[C@H]1CN(C)C(=O)Nc1cccc(C(F)(F)F)c1 here?
A: inactive

Q: For COc1ccc(NC(=O)Nc2ccc3c(c2)CC(=O)N([C@@H](C)CO)C[C@H](C)[C@@H](CN(C)Cc2ccc(Oc4ccccc4)cc2)O3)cc1, which cytotoxicity call is on record?
A: inactive

Q: Which cytotoxicity call does the source give for COc1ccc(S(=O)(=O)N2CC(NC(=O)Cn3ccc(=O)n(C)c3=O)C2)cc1 here?
A: inactive

Q: N[C@H]1CCCN(c2ncccn2)C1 was tested. Which cytotoxicity call did it give?
A: inactive

Q: With C[C@@H]1CN([C@@H](C)CO)C(=O)Cc2cc(NC(=O)Nc3ccccc3)ccc2O[C@H]1CN(C)Cc1ccc(Cl)c(Cl)c1 as the molecule, how does the cytotoxicity call read?
A: inactive

Q: How did the cytotoxicity call turn out when CC(C)NC(=O)N(C)C[C@@H]1Oc2ccc(NS(=O)(=O)c3cn(C)cn3)cc2CC(=O)N([C@H](C)CO)C[C@@H]1C was run?
A: inactive

Q: With CNC(=O)C(=O)Nc1cc(Cl)ccc1C#N as the molecule, how does the cytotoxicity call read?
A: inactive

Q: With Cc1ncc([N+](=O)[O-])n1C[C@@H](O)CCl as the molecule, how does the cytotoxicity call read?
A: inactive

Q: How did the cytotoxicity call turn out when O=C(O)CN(CC(=O)O)Cc1cc2c(-c3ccccc3C(=O)O)c3cc(CN(CC(=O)O)CC(=O)O)c(=O)cc-3oc2cc1O was run?
A: inactive

Q: C[C@@H]1CN([C@H](C)CO)C(=O)c2cc(NC(=O)Nc3ccc(F)cc3)ccc2O[C@H]1CN(C)C(=O)Nc1ccc(C(F)(F)F)cc1 was tested. Which cytotoxicity call did it give?
A: inactive

Q: For C[C@H](CO)N1C[C@H](C)[C@@H](CN(C)C(=O)Nc2cccc3ccccc23)Oc2ccc(NC(=O)Nc3cccc4ccccc34)cc2CC1=O, which cytotoxicity call is on record?
A: active

Q: For CCCCCCO[C@@H](C)c1cccc(-c2csc(NC(=O)c3cc(Cl)c(/C=C(\C)C(=O)O)c(Cl)c3)n2)c1OC, which cytotoxicity call is on record?
A: active

Q: How did the cytotoxicity call turn out when C[C@@H]1CN([C@H](C)CO)C(=O)c2cc(NC(=O)Nc3ccc(C(F)(F)F)cc3)ccc2O[C@H]1CN(C)S(=O)(=O)c1ccc(Cl)cc1 was run?
A: inactive

Q: COc1ccc(CN(C)C[C@H]2Oc3ccc(NC(=O)CCN4CCOCC4)cc3CC(=O)N([C@@H](C)CO)C[C@@H]2C)cc1 was tested. Which cytotoxicity call did it give?
A: inactive

Q: With CN1C(=O)c2cc(NC(=O)c3ccc(C(F)(F)F)cc3)ccc2OC[C@@H]2O[C@@H](CC(=O)NC3Cc4ccccc4C3)CC[C@H]21 as the molecule, how does the cytotoxicity call read?
A: active

Q: CCN(CC)S(=O)(=O)c1nnc[nH]1 was tested. Which cytotoxicity call did it give?
A: inactive

Q: CN(C)CCOc1ccc(C(=C(CCCl)c2ccccc2)c2ccccc2)cc1.O=C(O)CC(O)(CC(=O)O)C(=O)O was tested. Which cytotoxicity call did it give?
A: active

Q: How did the cytotoxicity call turn out when O=[N+]([O-])c1ccc(/C=C/CN(C/C=C/c2ccc([N+](=O)[O-])cc2)CCCNS(=O)(=O)c2cccc3cnccc23)cc1 was run?
A: inactive

Q: How did the cytotoxicity call turn out when COc1ccc(S(=O)(=O)Nc2ccc3c(c2)C(=O)N([C@H](C)CO)C[C@H](C)[C@@H](CN(C)C(=O)c2ccccc2)OCCCC[C@H](C)O3)cc1 was run?
A: inactive

Q: For CCCCCCCCCC[C@@H](O)[C@H]1C=C[C@@H]2C(=O)N(c3ccccc3)C(=O)[C@@H]2N1Nc1ccc([N+](=O)[O-])cc1, which cytotoxicity call is on record?
A: active

Q: With C[C@H]1CN([C@@H](C)CO)C(=O)Cc2cc(NC(=O)CCCCCC(=O)Nc3ccccc3N)ccc2O[C@H]1CN(C)Cc1ccc(-c2ccccc2)cc1 as the molecule, how does the cytotoxicity call read?
A: inactive

Q: With Cc1noc(C)c1NC(=O)N(C)C[C@@H]1Oc2ccc(NC(=O)Nc3cccc4ccccc34)cc2C(=O)N([C@@H](C)CO)C[C@@H]1C as the molecule, how does the cytotoxicity call read?
A: inactive

Q: With C[C@H](O)C#Cc1ccc2c(c1)O[C@@H](CN(C)C(=O)Cc1ccccn1)[C@H](C)CN([C@H](C)CO)S2(=O)=O as the molecule, how does the cytotoxicity call read?
A: inactive

Q: With C[C@H]1CN([C@@H](C)CO)C(=O)c2cccc(NS(=O)(=O)c3ccc(Cl)cc3)c2O[C@H]1CN(C)C(=O)Nc1ccc(C(F)(F)F)cc1 as the molecule, how does the cytotoxicity call read?
A: active

Q: Which cytotoxicity call does the source give for O=C(CCCN1CCC(O)(c2ccc(Cl)cc2)CC1)c1ccc(F)cc1 here?
A: inactive

Q: With C[C@H]1CN([C@@H](C)CO)C(=O)c2cc(NC(=O)CCCN(C)C)ccc2O[C@H]1CN(C)Cc1ccc2c(c1)OCO2 as the molecule, how does the cytotoxicity call read?
A: inactive
